Data on 29 compounds can be found in ChEMBL document CHEMBL3988442, “University of Dundee, Small-Polar-MMV Screening Library” (2021).

Structures are written as SMILES. Out of some 48,000 compounds screened, about 13,000 (27%) showed an effect of 50% or more. The list shows a part of the results.

The assay concerns Wolbachia pipientis. The assay can be described thus: Anti-Wolbachia Cell-Based Screen. To be noted: 5 µM. Further details: scale not given: in the data most compounds retested in dose-response had high values. It counts as functional.
Regarding `CN(C)C(=O)CCC(=O)N1CCC2(CC1)COC2`, the “Percent Effect” value is listed as -20.99%.

For the compound `Cc1noc(C)c1CN1CC2(CCN(C(=O)c3cscn3)CC2)CC1=O`, the “Percent Effect” value is given as 4.447%.

Turning to `CC(C)(C)CC(=O)NC[C@H]1OC[C@@H](NC2CCC(F)(F)CC2)[C@@H]1O`, the “Percent Effect” value is on record as -11.06%.

Take `CN1CCCCC1Cc1nc(Cc2cccc(F)c2)no1` (centres undefined): the “Percent Effect” value stood at 9.056%.

In the case of `Cc1c(C(=O)O)nnn1-c1cccc2cccnc12`, the “Percent Effect” value amounted to -7.776%.

For the compound `c1cnc(N2CCC(NCc3cnc(C4CCC4)s3)CC2)nc1`, the “Percent Effect” value is listed as 3.36%.

For `O=C(N1CCOCC1)[C@@]12CCO[C@@H]1CCN(CC1CCCCC1)C2.O=C(O)C(F)(F)F`, the “Percent Effect” value is reported as 16.73%.

In the case of `CN1CCOC(C(=O)Nc2nc(-c3ccc(Cl)cc3)n[nH]2)C1` (centres undefined), the “Percent Effect” value is -7.364%.

Consider `CCn1c(N)nc2cc(C(=O)NCc3ccccc3Cl)cnc21`, for which the “Percent Effect” value turned out to be -4.176%.

For the compound `O=C(c1ccnc(-n2cnnc2)c1)N1CCCC2(CCOC2)C1` (centres undefined), the “Percent Effect” value is 13.33%.

`N#Cc1cccc(C(=O)N2CCc3ncc(Cn4cccn4)n3CC2)c1`: the “Percent Effect” value is -16.45%.

`Cc1ccc(-c2nc(CN(C)C3CCS(=O)(=O)C3)cs2)o1` (centres undefined): the “Percent Effect” value is listed as -14.87%.

Consider `COCCNC(=O)C[C@@H]1COC[C@H]2CN(CC3CCOCC3)C[C@@H]12.O=C(O)C(F)(F)F`, for which the “Percent Effect” value worked out at 95.67%.

Consider `O=C(CCCNC(=O)Nc1ccc(F)cc1)Nc1cn[nH]c1`, for which the “Percent Effect” value was -3.689%.

For the compound `CCO[C@@H]1CC[C@H]2[C@H]1OCCN2C(=O)CC1=CCCCC1`, the “Percent Effect” value is on record as 124.5%.

With `CNC(=O)N1CCC2(CC1)CC[C@@]1(C(=O)NC)CN(S(C)(=O)=O)C[C@@H]21`, the “Percent Effect” value was found to be 99.51%.

Take `N[C@H]1CN(C(=O)Cc2cc(F)cc(Cl)c2)C[C@@H]1C1CC1`: the “Percent Effect” value was -8.09%.

On to `O=C(C1CCOCC1)N1CCC2(CCC(C(=O)N3CCCC3)O2)CC1` (centres undefined), for which the “Percent Effect” value was -2.84%.

With `Cc1nc(CN2CCOC(Cn3cncn3)C2)nc2ccccc12` (centres undefined), the “Percent Effect” value was -10.51%.

As to `O=C(CNc1cc(Br)ccc1Br)NC1CCS(=O)(=O)C1` (centres undefined), the “Percent Effect” value is -18.44%.

Consider `COCCN(Cc1nccs1)C(=O)c1c(C)cc(C)[nH]c1=O`, for which the “Percent Effect” value is on record as -6.144%.

For `O=C(c1ccnnc1)N1C[C@H]2CCC[C@@H](OCc3cccnc3)[C@@H]2C1`, the “Percent Effect” value is recorded as -7.774%.

`CC(C)Nc1nc2c(s1)C(=O)CN(C(=O)NCc1ccccc1)C2`: the “Percent Effect” value is on record as 95.64%.

In the case of `CC(C)CC(=O)N1CCC(Nc2nc(O)cc(-c3ccsc3)n2)CC1`, the “Percent Effect” value turned out to be 93.38%.

For the compound `CN(CC1CCOC1)c1ccc(Br)cn1` (centres undefined), the “Percent Effect” value was found to be 73.32%.

In the case of `COc1cc(C(=O)N(CCC#N)Cc2ccccn2)cc(OC)c1C`, the “Percent Effect” value is recorded as 1.954%.

Regarding `CN(C(=O)COc1ccc(F)cc1)[C@@H]1CC[C@@H](n2ccnc2)[C@@H]1O`, the “Percent Effect” value turned out to be 128.1%.

For `O=C(C1CCCS1)N1CCOc2cccc(F)c21` (centres undefined), the “Percent Effect” value is listed as -0.5094%.

Take `O=C(NCC1(O)COCCN(Cc2ccc(O)cc2)C1)c1cnccn1` (centres undefined): the “Percent Effect” value was 136.8%.
